# What was measured:
# Test in all cases: DAPPL (digital affinity profiling via proximity ligation, sequencing); 10 mM Tris-HCl pH 7.5, 50 mM NaCl, 1 mM DTT, 4% glycerol, room temperature, 30 min; GST-TFs on glutathione beads, 16-mer random dsDNA library, 0.1% formaldehyde crosslink after washing; high values mean tight binding
# Conditions in all cases: protein: recombinant; tags: N-terminal GST; dsDNA, one strand shown
# [1] = biological target: T1, FLI1 (Homo sapiens, UniProt Q01543 1-452)
# T1 sequence: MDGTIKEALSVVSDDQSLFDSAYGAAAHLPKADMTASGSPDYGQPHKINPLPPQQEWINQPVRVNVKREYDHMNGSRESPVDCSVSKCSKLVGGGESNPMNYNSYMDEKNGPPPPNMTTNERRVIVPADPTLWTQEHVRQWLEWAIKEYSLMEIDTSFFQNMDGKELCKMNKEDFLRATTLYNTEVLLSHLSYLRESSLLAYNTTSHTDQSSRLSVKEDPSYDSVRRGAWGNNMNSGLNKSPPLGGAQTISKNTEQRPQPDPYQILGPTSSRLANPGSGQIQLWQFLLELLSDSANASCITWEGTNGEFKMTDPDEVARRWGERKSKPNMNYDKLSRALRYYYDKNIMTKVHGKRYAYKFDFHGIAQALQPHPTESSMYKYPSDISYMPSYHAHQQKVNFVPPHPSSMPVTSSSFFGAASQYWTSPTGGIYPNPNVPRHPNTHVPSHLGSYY
# How it was run: (§1)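 Binding signal is given per hexamer as its read frequency for a factor divided by its frequency in the tag-only sample. GST-fused human transcription factors were expressed in yeast, captured on glutathione beads, barcoded with DNA and pooled with that sample, then incubated with 200 nmole of a 16-mer random double-stranded DNA library in Tris/NaCl/DTT/glycerol buffer for 30 min at room temperature. The pools were then washed, crosslinked, proximity-ligated, amplified by PCR and sequenced on an Illumina NextSeq500.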
# [2] = biological target: T2, ELK1 (Homo sapiens, UniProt P19419 1-428)
# T2 sequence: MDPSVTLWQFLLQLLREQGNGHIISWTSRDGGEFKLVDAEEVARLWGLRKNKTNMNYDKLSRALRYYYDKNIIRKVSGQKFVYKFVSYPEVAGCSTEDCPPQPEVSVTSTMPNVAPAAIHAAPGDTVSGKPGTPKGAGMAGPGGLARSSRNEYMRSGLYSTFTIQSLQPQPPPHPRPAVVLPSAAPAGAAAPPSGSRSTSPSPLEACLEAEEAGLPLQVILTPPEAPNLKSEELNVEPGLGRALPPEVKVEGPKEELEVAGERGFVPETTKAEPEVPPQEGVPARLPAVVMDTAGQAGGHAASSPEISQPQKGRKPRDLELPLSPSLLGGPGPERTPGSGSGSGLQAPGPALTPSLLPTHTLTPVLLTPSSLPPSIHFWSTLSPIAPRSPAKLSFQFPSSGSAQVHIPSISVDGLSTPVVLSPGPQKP
# How it was run: as §1
# [3] = biological target: T3, GABPA (Homo sapiens, UniProt Q06546 1-454)
# T3 sequence: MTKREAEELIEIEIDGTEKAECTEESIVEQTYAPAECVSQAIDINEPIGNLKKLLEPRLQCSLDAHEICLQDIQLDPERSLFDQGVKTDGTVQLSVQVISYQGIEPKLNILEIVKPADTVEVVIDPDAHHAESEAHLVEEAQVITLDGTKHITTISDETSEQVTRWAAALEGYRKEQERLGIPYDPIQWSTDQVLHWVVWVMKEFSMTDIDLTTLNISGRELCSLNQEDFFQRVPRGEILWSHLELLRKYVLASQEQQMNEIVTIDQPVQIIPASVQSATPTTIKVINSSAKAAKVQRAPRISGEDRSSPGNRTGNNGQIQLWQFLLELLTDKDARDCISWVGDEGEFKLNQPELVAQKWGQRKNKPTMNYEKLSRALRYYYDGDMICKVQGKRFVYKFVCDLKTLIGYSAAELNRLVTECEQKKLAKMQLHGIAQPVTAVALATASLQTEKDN
# How it was run: as §1
# [4] = biological target: T4, ERG (Homo sapiens, UniProt P11308 1-479)
# T4 sequence: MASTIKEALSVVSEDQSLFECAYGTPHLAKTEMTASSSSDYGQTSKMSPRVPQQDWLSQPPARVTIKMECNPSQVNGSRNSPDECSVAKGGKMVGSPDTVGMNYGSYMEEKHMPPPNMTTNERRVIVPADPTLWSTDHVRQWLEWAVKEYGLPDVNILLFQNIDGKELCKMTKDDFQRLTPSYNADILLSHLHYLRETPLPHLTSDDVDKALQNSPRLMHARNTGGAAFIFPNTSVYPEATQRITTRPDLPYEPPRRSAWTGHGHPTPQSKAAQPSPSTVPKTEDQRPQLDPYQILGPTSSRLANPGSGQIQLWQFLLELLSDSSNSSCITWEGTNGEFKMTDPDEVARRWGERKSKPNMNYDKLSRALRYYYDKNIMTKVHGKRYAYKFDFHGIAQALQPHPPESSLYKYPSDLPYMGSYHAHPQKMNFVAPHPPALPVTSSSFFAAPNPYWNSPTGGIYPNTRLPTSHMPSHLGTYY
# How it was run: as §1
# [5] = biological target: ELF1 (Homo sapiens, UniProt P32519 1-619)
# How it was run: as §1
# [6] = biological target: T5, EHF (Homo sapiens, UniProt Q9NZC4 1-300)
# T5 sequence: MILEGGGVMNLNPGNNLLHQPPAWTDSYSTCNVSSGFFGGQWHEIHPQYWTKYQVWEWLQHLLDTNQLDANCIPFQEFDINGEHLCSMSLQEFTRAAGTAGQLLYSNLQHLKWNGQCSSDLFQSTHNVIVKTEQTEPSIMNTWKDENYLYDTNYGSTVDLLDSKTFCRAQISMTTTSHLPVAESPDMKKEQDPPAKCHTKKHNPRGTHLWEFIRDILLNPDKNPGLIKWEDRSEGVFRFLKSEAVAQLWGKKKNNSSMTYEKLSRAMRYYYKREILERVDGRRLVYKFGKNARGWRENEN
# How it was run: as §1
# [7] = biological target: SPI1 (Homo sapiens, UniProt P17947 1-270)
# How it was run: as §1
# [8] = biological target: SPIB (Homo sapiens, UniProt Q01892 1-262)
# How it was run: as §1
# [9] = biological target: T6, ELK3 (Homo sapiens, UniProt P41970 1-407)
# T6 sequence: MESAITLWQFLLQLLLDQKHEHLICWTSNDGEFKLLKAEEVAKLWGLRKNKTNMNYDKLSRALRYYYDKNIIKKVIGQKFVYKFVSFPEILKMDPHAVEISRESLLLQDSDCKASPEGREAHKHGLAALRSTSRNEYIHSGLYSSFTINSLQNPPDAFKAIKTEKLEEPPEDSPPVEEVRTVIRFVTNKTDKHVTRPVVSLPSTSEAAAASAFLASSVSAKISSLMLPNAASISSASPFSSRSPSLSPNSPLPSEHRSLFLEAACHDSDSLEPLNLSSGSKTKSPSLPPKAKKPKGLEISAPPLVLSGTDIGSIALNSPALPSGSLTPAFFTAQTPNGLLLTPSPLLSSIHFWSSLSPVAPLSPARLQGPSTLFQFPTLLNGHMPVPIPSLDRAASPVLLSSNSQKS
# How it was run: as §1
# [10] = biological target: T7, FEV (Homo sapiens, UniProt Q99581 1-238)
# T7 sequence: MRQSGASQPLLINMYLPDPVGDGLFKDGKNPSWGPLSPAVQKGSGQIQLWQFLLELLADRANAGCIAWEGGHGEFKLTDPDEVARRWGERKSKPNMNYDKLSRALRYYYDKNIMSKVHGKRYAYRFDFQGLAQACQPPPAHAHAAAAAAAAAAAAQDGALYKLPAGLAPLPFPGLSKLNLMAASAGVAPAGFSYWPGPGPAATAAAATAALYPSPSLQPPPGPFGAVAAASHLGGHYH
# How it was run: as §1
# [11] = biological target: ETV5 (Homo sapiens, UniProt P41161 1-510)
# How it was run: as §1
# [12] = biological target: T8, SPIC (Homo sapiens, UniProt Q8N5J4 1-248)
# T8 sequence: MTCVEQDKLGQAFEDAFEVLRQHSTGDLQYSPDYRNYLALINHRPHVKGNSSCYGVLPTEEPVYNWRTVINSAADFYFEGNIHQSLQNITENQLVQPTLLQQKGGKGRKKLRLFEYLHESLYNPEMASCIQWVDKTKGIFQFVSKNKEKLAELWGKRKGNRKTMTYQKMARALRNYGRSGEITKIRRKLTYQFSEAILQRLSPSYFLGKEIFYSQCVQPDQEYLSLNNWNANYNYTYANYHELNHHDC
# How it was run: as §1
# [13] = biological target: ELF4 (Homo sapiens, UniProt Q99607 1-663)
# How it was run: as §1
# [14] = biological target: ETV1 (Homo sapiens, UniProt P50549 1-477)
# How it was run: as §1
# [15] = biological target: T9, ERF (Homo sapiens, UniProt P50548 1-548)
# T9 sequence: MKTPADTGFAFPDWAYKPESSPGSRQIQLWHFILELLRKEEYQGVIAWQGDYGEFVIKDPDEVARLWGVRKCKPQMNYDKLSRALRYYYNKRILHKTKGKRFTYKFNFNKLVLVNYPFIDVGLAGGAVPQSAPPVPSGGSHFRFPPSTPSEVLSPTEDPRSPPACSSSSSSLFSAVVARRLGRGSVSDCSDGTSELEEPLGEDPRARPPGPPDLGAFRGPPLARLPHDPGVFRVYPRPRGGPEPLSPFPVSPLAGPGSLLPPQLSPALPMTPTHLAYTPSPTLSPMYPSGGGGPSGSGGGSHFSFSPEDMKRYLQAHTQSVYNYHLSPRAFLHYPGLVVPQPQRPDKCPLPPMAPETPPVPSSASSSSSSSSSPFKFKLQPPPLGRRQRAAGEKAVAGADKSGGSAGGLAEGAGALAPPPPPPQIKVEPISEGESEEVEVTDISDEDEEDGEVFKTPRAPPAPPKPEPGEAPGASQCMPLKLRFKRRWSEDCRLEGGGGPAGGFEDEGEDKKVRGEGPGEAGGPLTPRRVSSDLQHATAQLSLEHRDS
# How it was run: as §1
# [16] = biological target: T10, ETV3L (Homo sapiens, UniProt Q6ZN32 1-361)
# T10 sequence: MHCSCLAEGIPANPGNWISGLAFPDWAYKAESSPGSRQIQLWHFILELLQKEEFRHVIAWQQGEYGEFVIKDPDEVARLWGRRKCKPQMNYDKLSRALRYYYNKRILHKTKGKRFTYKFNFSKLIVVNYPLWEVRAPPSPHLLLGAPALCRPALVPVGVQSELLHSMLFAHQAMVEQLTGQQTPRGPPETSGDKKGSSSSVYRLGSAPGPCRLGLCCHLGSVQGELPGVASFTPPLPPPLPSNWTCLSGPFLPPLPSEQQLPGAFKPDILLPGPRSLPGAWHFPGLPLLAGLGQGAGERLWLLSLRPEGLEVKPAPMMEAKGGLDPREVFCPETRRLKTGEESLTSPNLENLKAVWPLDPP
# How it was run: as §1
# [17] = biological target: T11, ETS2 (Homo sapiens, UniProt P15036 1-469)
# T11 sequence: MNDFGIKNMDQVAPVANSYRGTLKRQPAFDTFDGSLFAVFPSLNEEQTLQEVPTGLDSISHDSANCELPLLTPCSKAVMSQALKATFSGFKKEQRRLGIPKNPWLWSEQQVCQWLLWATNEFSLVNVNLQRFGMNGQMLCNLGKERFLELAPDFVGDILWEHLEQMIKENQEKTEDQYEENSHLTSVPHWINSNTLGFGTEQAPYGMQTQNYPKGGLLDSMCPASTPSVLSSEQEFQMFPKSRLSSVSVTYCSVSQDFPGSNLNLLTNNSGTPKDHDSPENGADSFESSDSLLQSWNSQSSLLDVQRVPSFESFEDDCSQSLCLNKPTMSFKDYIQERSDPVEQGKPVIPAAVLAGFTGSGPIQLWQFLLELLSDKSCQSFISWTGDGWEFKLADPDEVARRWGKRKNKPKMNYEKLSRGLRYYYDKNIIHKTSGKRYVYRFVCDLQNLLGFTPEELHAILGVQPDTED
# How it was run: as §1
# [18] = biological target: T12, ELF5 (Homo sapiens, UniProt Q9UKW6-2 1-255)
# T12 sequence: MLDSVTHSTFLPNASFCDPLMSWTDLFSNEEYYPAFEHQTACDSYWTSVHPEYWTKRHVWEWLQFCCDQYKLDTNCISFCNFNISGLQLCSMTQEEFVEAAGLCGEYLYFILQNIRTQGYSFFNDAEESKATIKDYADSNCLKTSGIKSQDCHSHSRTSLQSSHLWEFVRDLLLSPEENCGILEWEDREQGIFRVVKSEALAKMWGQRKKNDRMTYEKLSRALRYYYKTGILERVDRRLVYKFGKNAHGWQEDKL
# How it was run: as §1
# [19] = biological target: T13, ETV3 (Homo sapiens, UniProt P41162-2 1-143)
# T13 sequence: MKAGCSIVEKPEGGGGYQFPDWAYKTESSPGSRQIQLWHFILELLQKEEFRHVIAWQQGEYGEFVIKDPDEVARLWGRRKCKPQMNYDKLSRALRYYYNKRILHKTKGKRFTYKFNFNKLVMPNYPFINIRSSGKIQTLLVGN
# How it was run: as §1
# [20] = biological target: ETV6 (Homo sapiens, UniProt P41212 1-452)
# How it was run: as §1
# Sequence of ETV1 (P50549 whole entry): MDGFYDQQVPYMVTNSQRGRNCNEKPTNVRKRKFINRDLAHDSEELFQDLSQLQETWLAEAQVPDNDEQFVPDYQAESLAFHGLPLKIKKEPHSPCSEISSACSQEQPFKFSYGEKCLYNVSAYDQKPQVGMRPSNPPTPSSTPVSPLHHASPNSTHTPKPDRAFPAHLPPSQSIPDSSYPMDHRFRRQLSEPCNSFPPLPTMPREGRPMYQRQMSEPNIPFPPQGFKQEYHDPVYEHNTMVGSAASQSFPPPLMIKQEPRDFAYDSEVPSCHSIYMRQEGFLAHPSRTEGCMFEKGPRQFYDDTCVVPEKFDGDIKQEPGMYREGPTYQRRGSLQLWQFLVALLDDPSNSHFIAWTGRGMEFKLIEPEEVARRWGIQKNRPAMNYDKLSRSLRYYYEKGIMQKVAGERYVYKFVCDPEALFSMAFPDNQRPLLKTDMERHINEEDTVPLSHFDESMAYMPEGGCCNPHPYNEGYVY
# Sequence of ELF4 (Q99607 whole entry): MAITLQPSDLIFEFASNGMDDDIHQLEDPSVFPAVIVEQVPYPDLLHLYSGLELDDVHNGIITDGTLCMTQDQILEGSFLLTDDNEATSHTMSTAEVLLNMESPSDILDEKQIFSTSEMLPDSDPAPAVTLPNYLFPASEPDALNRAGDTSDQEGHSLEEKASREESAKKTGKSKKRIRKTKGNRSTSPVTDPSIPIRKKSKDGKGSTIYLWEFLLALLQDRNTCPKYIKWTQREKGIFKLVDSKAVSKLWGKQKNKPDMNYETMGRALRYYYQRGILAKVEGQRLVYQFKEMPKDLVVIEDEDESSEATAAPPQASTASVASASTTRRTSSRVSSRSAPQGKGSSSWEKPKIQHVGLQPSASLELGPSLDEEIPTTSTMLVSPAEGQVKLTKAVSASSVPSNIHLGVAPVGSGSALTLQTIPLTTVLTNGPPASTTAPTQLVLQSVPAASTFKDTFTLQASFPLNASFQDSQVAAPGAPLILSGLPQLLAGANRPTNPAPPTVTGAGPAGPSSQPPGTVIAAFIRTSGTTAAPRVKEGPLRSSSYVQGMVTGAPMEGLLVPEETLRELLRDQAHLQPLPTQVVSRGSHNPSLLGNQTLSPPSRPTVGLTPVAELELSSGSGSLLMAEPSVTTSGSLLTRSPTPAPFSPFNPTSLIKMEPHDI
# Sequence of SPIB (Q01892 whole entry): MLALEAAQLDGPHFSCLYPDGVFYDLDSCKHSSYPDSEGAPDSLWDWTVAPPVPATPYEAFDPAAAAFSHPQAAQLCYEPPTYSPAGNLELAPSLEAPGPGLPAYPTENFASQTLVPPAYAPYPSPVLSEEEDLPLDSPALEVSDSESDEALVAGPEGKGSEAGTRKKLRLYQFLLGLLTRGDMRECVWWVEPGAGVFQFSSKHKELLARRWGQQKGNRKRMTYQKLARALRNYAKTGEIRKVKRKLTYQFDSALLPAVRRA
# Sequence of ETV6 (P41212 whole entry): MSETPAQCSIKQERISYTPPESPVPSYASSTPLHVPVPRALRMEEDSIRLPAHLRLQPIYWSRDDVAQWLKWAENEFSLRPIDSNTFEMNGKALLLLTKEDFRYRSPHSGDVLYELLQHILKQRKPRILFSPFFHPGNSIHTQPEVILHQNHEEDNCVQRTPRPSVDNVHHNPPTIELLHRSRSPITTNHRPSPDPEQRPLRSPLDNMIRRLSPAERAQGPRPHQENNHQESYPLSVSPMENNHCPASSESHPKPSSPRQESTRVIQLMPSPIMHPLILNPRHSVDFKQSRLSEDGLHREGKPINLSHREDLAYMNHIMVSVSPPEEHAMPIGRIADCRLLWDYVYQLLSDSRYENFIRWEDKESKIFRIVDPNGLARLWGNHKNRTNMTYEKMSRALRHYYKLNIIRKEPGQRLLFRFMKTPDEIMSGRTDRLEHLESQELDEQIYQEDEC
# Sequence of ETV5 (P41161 whole entry): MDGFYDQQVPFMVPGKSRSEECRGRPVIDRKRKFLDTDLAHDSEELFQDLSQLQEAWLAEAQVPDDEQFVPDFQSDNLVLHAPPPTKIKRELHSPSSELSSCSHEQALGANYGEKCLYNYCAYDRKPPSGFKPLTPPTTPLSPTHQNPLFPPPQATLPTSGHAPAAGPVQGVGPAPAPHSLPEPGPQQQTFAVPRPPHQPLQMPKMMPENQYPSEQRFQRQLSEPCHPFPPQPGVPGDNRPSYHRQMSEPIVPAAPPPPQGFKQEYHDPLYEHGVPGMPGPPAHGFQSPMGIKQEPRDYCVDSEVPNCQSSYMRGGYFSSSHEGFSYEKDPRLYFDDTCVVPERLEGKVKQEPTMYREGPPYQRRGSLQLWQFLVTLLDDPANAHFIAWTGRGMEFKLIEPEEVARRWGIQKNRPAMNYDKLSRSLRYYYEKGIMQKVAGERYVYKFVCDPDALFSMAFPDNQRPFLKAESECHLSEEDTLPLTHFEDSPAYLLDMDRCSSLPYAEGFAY
# Sequence of ELF1 (P32519 whole entry): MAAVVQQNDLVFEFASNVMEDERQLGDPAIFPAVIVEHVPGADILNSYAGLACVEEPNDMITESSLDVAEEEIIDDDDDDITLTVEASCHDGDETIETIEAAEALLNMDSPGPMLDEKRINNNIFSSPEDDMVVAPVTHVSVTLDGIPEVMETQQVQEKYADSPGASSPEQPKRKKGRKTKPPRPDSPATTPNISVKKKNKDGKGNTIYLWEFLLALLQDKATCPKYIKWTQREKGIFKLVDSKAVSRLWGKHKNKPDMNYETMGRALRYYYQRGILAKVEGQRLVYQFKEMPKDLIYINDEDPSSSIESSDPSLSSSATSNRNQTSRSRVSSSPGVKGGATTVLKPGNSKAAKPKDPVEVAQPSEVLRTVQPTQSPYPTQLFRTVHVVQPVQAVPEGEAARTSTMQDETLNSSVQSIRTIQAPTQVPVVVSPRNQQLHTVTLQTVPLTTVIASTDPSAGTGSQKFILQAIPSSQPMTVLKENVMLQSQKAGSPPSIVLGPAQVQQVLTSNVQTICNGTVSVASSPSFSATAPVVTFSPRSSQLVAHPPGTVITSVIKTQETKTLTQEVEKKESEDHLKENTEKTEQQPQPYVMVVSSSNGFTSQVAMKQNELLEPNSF
sequence,measurement,setting,value
GAAGTC,binding signal,[1],"1.15 fold enrichment (6-mer frequency, TF over GST control)"
same,binding signal,[2],"1.2 fold enrichment (6-mer frequency, TF over GST control)"
same,binding signal,[3],"1.04 fold enrichment (6-mer frequency, TF over GST control)"
same,binding signal,[4],"1.33 fold enrichment (6-mer frequency, TF over GST control)"
same,binding signal,[5],"1.1 fold enrichment (6-mer frequency, TF over GST control)"
same,binding signal,[6],"1.13 fold enrichment (6-mer frequency, TF over GST control)"
same,binding signal,[7],"1.51 fold enrichment (6-mer frequency, TF over GST control)"
same,binding signal,[8],"1.22 fold enrichment (6-mer frequency, TF over GST control)"
same,binding signal,[9],"1.19 fold enrichment (6-mer frequency, TF over GST control)"
same,binding signal,[10],"1.22 fold enrichment (6-mer frequency, TF over GST control)"
same,binding signal,[11],"1.17 fold enrichment (6-mer frequency, TF over GST control)"
same,binding signal,[12],"1.23 fold enrichment (6-mer frequency, TF over GST control)"
same,binding signal,[13],"1.08 fold enrichment (6-mer frequency, TF over GST control)"
same,binding signal,[14],"1.22 fold enrichment (6-mer frequency, TF over GST control)"
same,binding signal,[15],"1.11 fold enrichment (6-mer frequency, TF over GST control)"
same,binding signal,[16],"1.14 fold enrichment (6-mer frequency, TF over GST control)"
same,binding signal,[17],"1.19 fold enrichment (6-mer frequency, TF over GST control)"
same,binding signal,[18],"1.26 fold enrichment (6-mer frequency, TF over GST control)"
same,binding signal,[19],"1.21 fold enrichment (6-mer frequency, TF over GST control)"
same,binding signal,[20],"1.22 fold enrichment (6-mer frequency, TF over GST control)"
